Data on 41 molecules can be found in PubChem BioAssay AID2685 (National Center for Advancing Translational Sciences (NCATS), 2010).

The whole screen tested about 320,000 compounds, of which about 2,100 (0.66%) were called active. Not shown: some 53% with an inconclusive outcome. Calls come from the whole dose curve; as a rule, active = well fitted inhibition curve with a large enough effect in the signal ratio, with a control signal flat (not every such curve was filed as active); inconclusive = small, poorly fitted or top-dose-only effect, or effect the other way, or a change in a side signal; inactive = flat fitted curve, though single readings scatter; the % refers to the signal ratio. Only a selection was taken, and actives are over-represented in it overall.
Potency is the fitted concentration of half-maximal effect.

The nature of the test: qHTS Assay for Lipid Storage Modulators in Drosophila S3 Cells.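 For cell number change: cells counted by Cell Tracker Red CMTPX staining in the red channel.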 For lipid storage change, negative = inhibition: % is set by controls: 0 for no effect and ±100 for the full control effect. The note with it: BODIPY lipid droplet fluorescence, 18-24 h, cells fed with added oleic acid; cell number change: measured here: cell count max response; series mostly up to 46.1 µM; lipid storage change, negative = inhibition: at the top concentration. Summed up: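 Laser-scanning cytometry quantifies lipid droplet accumulation (500–530 nm total intensity; droplet/cell object ratio) in oleic acid-fed (400 uM added) Drosophila S3 cells treated with a concentration series. 20 uM Triacsin C defined 100% inhibition.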
Turning to `CCC(CC)C(=O)NCCc1ccc(S(N)(=O)=O)cc1`, the “lipid storage change, negative = inhibition” value was 0.195% (inactive) and the cell number change was determined as -8.96%.

On to `Cc1ccccc1CSCCNC(=O)CSCc1ccc([N+](=O)[O-])cc1`, for which the “lipid storage change, negative = inhibition” value is 13% (inactive) and the cell number change turned out to be -11.7%.

Consider `COc1cccc(NC(=O)C2C3C=CC4(O3)C2C(=O)N(CCN2CCCCC2)C4C(=O)NC2CCCCC2C)c1` (configuration not stated), for which the Potency was 5.8 µM (active) and the cell number change is 14.4%.

In the case of `Cc1ccc(S(=O)(=O)N2CCCCC2CCNC(=O)C(=O)NC2CCCC2)cc1` (configuration not stated), the Potency is 0.184 µM (active) and the cell number change is -16.3%.

As for `Cc1c2ccccc2nc2c(F)c(NC(C)C)c(F)c(F)c12`, the Potency was 20.6 µM (active) and the cell number change was -3.77%.

Take `COc1ccc(CNC(=O)C/C(C)=N/NC(=O)C23CC4CC(CC(C4)C2)C3)cc1`: the “lipid storage change, negative = inhibition” value was 3.76% (inactive) and the cell number change amounted to 9.74%.

In the case of `CN1CCN(c2oc(-c3ccco3)nc2S(=O)(=O)c2ccccc2)CC1`, the “lipid storage change, negative = inhibition” value was 15.9% (inactive) and the cell number change came out at 0.475%.

Consider `O=C(CN1C(=O)NC2(CCCC2)C1=O)Nc1ccccc1-c1ccccc1`, for which the “lipid storage change, negative = inhibition” value was 7.06% (inactive).

On to `COc1cccc(NC(=O)C(=O)NCCC2CCCCN2S(=O)(=O)c2cccs2)c1` (configuration not stated), for which the lipid storage change, negative = inhibition is -10.7% [at 0.0737 µM] (inactive).

Take `O=c1c(Cl)c(N2CCNCC2)cnn1C12CC3CC(CC(C3)C1)C2`: the “lipid storage change, negative = inhibition” value was 1.07% (inactive) and the cell number change is 5.13%.

In the case of `O=C(C1COc2ccccc2O1)N1CCCCC1` (configuration not stated), the “lipid storage change, negative = inhibition” value is -14.7% (inactive) and the cell number change stood at 3.75%.

Turning to `CCN1CCN(S(=O)(=O)Cc2ccccc2Cl)CC1`, the “lipid storage change, negative = inhibition” value was -13.1% (inactive) and the cell number change turned out to be -8.44%.

Take `CCNc1nc(NCC)n2c(SCC(=O)c3ccccc3Cl)nnc2n1`: the “lipid storage change, negative = inhibition” value is 12.4% (inactive).

As for `COc1cccc(COC(=O)c2ccc3c(c2)NC(=O)C(C)S3)c1OC` (configuration not stated), the Potency was 3.26 µM (active).

For `COc1ccc(NC(=O)CN2C(=O)CC(C)S(=O)(=O)c3ccccc32)cc1` (configuration not stated), the molecule was called inactive and the cell number change was 4.2%.

On to `COc1ccccc1N1CCN(C(=O)c2ccc(S(=O)(=O)N3CCCCCC3)cc2)CC1`, for which the “lipid storage change, negative = inhibition” value was -13% (inactive) and the cell number change came out at -9.51%.

Turning to `CCC1(C(=O)OC)NC(c2ccco2)C2C(=O)N(c3ccc(C)cc3)C(=O)C21` (configuration not stated), the Potency is 29.1 µM (active) and the cell number change was -0.0174%.

On to `O=C(C1COc2ccccc2O1)N1CCN(c2ccccc2O)CC1` (configuration not stated), for which the “lipid storage change, negative = inhibition” value is 37.9% (inactive) and the cell number change was -2.02%.

Take `COc1ccccc1NC(=O)Cc1cccc2ccccc12`: the “lipid storage change, negative = inhibition” value was -19.7% (inactive) and the cell number change was determined as -14.6%.

With `CNc1oc(-c2ccc(F)cc2)nc1S(=O)(=O)c1ccccc1`, the molecule was classed as inactive and the cell number change is 11.1%.

For `COC(=O)c1ccccc1NC(=O)CSc1nc(O)cc(=O)n1C1CCCC1`, the “lipid storage change, negative = inhibition” value is 19.2% (inactive) and the cell number change came out at 6.94%.

For the molecule `CSc1nc(=S)n(-c2ccccc2)c(C)c1C(C)=O`, the “lipid storage change, negative = inhibition” value is -5.3% (inactive) and the cell number change was -14.2%.

As for `Cc1ccccc1NS(=O)(=O)c1ccc(C(=O)N2CCN(S(=O)(=O)c3ccccc3)CC2)cc1`, the Potency is 3.26 µM (active) and the cell number change was -28%.

Turning to `Cc1cc(C)n2nc(C(=O)NNC(=O)c3ccc(Cl)cc3)nc2n1`, the Potency was 18.4 µM (active) and the cell number change is -28%.

As for `CCOc1ccccc1NS(=O)(=O)c1ccc2c(c1)n(C)c(=O)c(=O)n2C`, the “lipid storage change, negative = inhibition” value is 0.5% (inactive) and the cell number change came to -6.25%.

Consider `C[C@H]1CC[C@@]2(O[C@@H](CCO)C[C@@H](O)[C@@H]2O)O1`, for which the “lipid storage change, negative = inhibition” value is -0.85% (inactive) and the cell number change was 10.3%.

Turning to `CC(=O)c1cccc(NC(=O)c2cccc(S(=O)(=O)N3CCOCC3)c2)c1`, the molecule was classed as inactive and the cell number change stood at 0.952%.

Take `CCN(c1ccccc1)S(=O)(=O)c1cc(NC(=O)COC(=O)C2CC2)ccc1Cl`: the “lipid storage change, negative = inhibition” value was 4.21% (inactive) and the cell number change worked out at 6.19%.

With `CC(=O)C1=C(O)C(=O)N(CCc2c[nH]c3ccccc23)C1c1ccccc1` (configuration not stated), the “lipid storage change, negative = inhibition” value was 27.1% (inactive) and the cell number change amounted to 3.29%.

As for `CC(=O)Nc1nc(-c2cccs2)cs1`, the “lipid storage change, negative = inhibition” value is 11.7% (inactive) and the cell number change was -17%.

Consider `CC1CCCCN1S(=O)(=O)c1ccc2c(c1)CCN2C(=O)C1CCC1` (configuration not stated), for which the “lipid storage change, negative = inhibition” value was -6.29% (inactive) and the cell number change came out at 0.0968%.

In the case of `COc1ccc(CN2CCOCCOCCN(Cc3ccc(OC)cc3)CCOCCOCC2)cc1`, the “lipid storage change, negative = inhibition” value is -8.25% (inactive) and the cell number change was determined as 16%.

With `Fc1ccc(-c2ccc(/C=N\n3cnnc3)o2)cc1Cl`, the “lipid storage change, negative = inhibition” value was -5.43% (inactive).

As for `COc1ccc(C(C)=O)cc1COc1ccc(F)cc1`, the cell number change was -1.38% and the lipid storage change, negative = inhibition was 21.6% [at 9.22 µM] (inactive).

For `COc1ccccc1NC(=O)c1ccc(-n2ccnc2)c([N+](=O)[O-])c1`, the “lipid storage change, negative = inhibition” value was 9.53% (inactive) and the cell number change turned out to be 13%.

As to `O=C(CN1C(=O)NC2(CCc3ccccc32)C1=O)c1ccc(Br)cc1` (configuration not stated), the “lipid storage change, negative = inhibition” value is -18.9% (inactive) and the cell number change is -20.3%.

For the molecule `Cc1ccc(NC(=O)CSc2nnc(N)s2)cc1S(=O)(=O)N1CCCCC1`, the “lipid storage change, negative = inhibition” value is -6.49% (inactive) and the cell number change stood at -23.8%.

On to `CC(=O)N1N=C(c2cccc(NS(=O)(=O)c3ccc(C)cc3)c2)CC1c1ccco1` (configuration not stated), for which the outcome was inactive and the cell number change is -6.11%.

As to `O=C(NCCCN1CCOCC1)c1ccccc1`, the Potency is 20.6 µM (active) and the cell number change is -23.2%.

Regarding `Cc1nn(Cc2ccccc2)c(C)c1NC(=O)CCCn1nc([N+](=O)[O-])c(Cl)c1C`, the “lipid storage change, negative = inhibition” value was -17.1% (inactive) and the cell number change is -5.3%.

In the case of `CC(=O)Nc1ccc(OCC(=O)N2CCC(Cc3ccccc3)CC2)cc1`, the “lipid storage change, negative = inhibition” value is -0.754% (inactive) and the cell number change was -1.18%.
